Hits are enriched below; roughly 2.5% of the tested compounds scored in any of these assays.
PKA-R1A act: PKA-R1A complex activation; P00514+P68181; PKA-R1A dissociation, Cy5-IP20 fluorescence polarization; scaled: DMSO 0%, 113 µM cGMP 100%; activation, % at 11.4 µM; 340,000 tested, 0.083% active; AID 504707;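 active means percent activation above the mean of all tested compounds plus 3 SD, cut at about 19% in these data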;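 further: higher means more PKAc released from R1A so a rise in polarization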
CHT PAM: allosterically activates the human high affinity choline transporter; Q9GZV3; AID 488977; B-score at 10 µM; 310,000 tested, 0.49% active; CHT-expressing cells, membrane potential dye, choline EC20; active compounds read high; LV-AA mutant CHT in HEK293 cells;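 active means initial fluorescence not abnormally high and integrated response B-score, plate-corrected, over 3 SD above library mean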
ANO1 block: blocks the mouse calcium-activated chloride channel TMEM16A; Q8BHY3; HEK293 TMEM16A/YFP iodide influx fluorescence, ionomycin; normalized B-score (activity score, 25-100; higher = stronger inhibition) at 10 µM; 310,000 tested, 1.2% active; AID 588511;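 active means ratio plate-corrected score three or more library SD toward inhibition, starting fluorescence score within five deviations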;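 further: score derived from kinetic fluorescence span divided by baseline fluorescence per well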
Target sequence (Q8BHY3 whole entry, looked up): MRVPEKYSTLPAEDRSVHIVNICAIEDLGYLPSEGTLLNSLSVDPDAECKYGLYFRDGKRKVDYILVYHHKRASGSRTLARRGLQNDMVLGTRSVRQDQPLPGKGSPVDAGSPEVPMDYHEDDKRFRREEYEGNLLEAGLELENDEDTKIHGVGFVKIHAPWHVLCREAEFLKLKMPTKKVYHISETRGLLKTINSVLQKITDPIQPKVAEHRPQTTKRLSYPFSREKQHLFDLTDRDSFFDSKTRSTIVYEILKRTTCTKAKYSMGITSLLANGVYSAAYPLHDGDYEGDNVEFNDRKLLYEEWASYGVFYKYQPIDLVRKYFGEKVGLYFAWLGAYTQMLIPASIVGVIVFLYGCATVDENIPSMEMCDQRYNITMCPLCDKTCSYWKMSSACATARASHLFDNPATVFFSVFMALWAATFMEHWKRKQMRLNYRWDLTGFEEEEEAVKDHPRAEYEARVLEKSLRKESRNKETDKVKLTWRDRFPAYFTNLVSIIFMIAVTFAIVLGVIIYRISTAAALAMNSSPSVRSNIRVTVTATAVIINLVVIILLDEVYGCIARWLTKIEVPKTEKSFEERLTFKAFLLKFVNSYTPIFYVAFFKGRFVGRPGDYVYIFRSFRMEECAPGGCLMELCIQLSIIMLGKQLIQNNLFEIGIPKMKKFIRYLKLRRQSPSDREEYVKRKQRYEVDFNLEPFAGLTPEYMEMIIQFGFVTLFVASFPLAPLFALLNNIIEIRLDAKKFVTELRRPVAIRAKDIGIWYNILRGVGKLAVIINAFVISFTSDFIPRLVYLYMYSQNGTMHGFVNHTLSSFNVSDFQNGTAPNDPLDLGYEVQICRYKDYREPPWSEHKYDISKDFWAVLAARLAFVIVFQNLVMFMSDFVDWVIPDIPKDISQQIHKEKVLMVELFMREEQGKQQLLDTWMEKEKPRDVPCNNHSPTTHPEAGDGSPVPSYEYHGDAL
CHT inh: human CHT choline transport inhibition; Q9GZV3; 310,000 tested, 0.86% active; B-score at 10 µM; CHT-expressing cells, membrane potential dye, choline response; active compounds read low; AID 488975;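 active means B-score over 3 SD under the library average, and starting fluorescence ratio not unusually high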;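 further: choline stimulus applied at its EC90 after an EC20 pre-addition; B-score computed on integrated fluorescence ratio after choline addition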
TMEM16A act: activators or potentiators of mouse TMEM16A chloride channel; Q8BHY3; 340,000 tested, 0.3% active; AID 623877; B-score at 10 µM; HEK293 TMEM16A/YFP-H148Q/I152L, iodide quench fluorescence; active compounds read low;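 active means fluorescence-ratio B-score plate-corrected deviation score at least 3 library SD below zero, with starting fluorescence score within 5 deviations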;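 further: channel opened by trigger with iodide after compound preincubation; score built on the fluorescence ratio of max minus min over baseline; more negative score means more quench and so TMEM16A activation or potentiation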
PKA-R2B act: activators of human PKA-R2B complex; 340,000 tested, 0.079% active; PKA-R2B holoenzyme dissociation, Cy5-IP20 fluorescence polarization; R2B truncated from residue 108, S112A mutant; 0% DMSO only, 100% 113 µM cGMP; activation, % at 11.4 µM;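 active means activation above a cutoff set at the mean over all compounds plus 3 SD, cut at about 18% in these data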;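 further: higher means more holoenzyme dissociation and a rise in polarization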
CHT activ conf: human CHT activation, confirmatory screen. 2,500 tested, 91% active. CHT-expressing cells, membrane potential dye fluorescence (FDSS); % of choline EC20–EC90 response window; HEK293 expressing CHT LV-AA mutant; choline added at its EC20. AID 504833. activation, % at 10 µM. shares compounds with CHT PAM;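 active means primary screen active, with duplicate mean activation above negative control mean plus 3 SD, cut at about 11% in these data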
HEK293 MP dye: counter-screen for CHT activators: effect in parental HEK293 cells. shares compounds with CHT PAM. membrane potential dye fluorescence (FDSS); measured after EC20 choline addition. ratio readout change at 10 µM, hits read low. 2,500 tested, 62% active. AID 623908;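 active means duplicate-averaged ratio beyond 3 SD from buffer wells, up or down, though filed actives are nearly all decreases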
R2B FP artifact: counter-screen for PKA-R2B activators: fluorescence polarization artifacts | shares compounds with PKA-R2B act | FP artifact counterscreen | activation, % at 11.4 µM | 270 tested, 6% active | AID 504796; in the data active means activation above about 20%;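 further: Cy5 labelled IP20 peptide probe with compound but no PKA protein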
PKA-R2B act conf: PKA-R2B complex activation, confirmation; shares compounds with PKA-R2B act; fluorescence polarization; activation, % at 11.4 µM; 270 tested, 9% active; in the data active means activation above about 19%
TMEM16A reconf: re-confirmation of mouse TMEM16A chloride channel inhibitors; inhibition, % at 10 µM; 2,300 tested, 39% active; HEK293 TMEM16A/YFP-H148Q, iodide quench fluorescence; ionomycin added to raise cell calcium; shares compounds with ANO1 block;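 active means mean duplicate percent inhibition, scaled so buffer wells are 0 and the reference blocker 100, over three buffer SD above buffer mean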
HEK293 Ca mobil: alters calcium mobilization in TMEM16A HEK293 cells, counter-screen; calcium response (% of ionomycin), % at 10 µM; TMEM16A/YFP HEK293, Fluo4 calcium mobilization; 2,300 tested, 2% active; shares compounds with ANO1 block;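 active means duplicate-averaged calcium signal over 20% of the ionomycin maximum, relative to buffer baseline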;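 further: each well's signal is peak minus trough fluorescence divided by its pre-addition baseline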
Parental YFP cnt: parental YFP-HEK293 iodide quench counter-screen activity; shares compounds with ANO1 block; ionomycin; YFP ratio F(max-min)/F0 at 10 µM; 2,300 tested, under 10 active; AID 652233;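 active means yellow fluorescent protein signal ratio exceeding the buffer control mean by over 5 SD of those controls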;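 further: ratio is mean of duplicate wells from kinetic YFP trace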
ClC-1 rat inh: selectivity of TMEM16A inhibitors: inhibition of rat ClC-1 chloride channel. shares compounds with ANO1 block. CHO ClC-1-YFP, iodide influx fluorescence quench; iodide control reads 0, buffer control 100. ratio percent, % at 10 µM. 2,300 tested, under 10 active. AID 652236;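 active means duplicate-mean ratio percent above the mean of iodide-only control wells, which defines zero, plus 5 of their SD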;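 further: higher percent means stronger block of ClC-1 iodide influx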
Large screens that a line does not name were inactive (follow-up assays come after a bar, where shown).

CCOC(=O)c1cnc(-n2nc(C)cc2C)nc1NC	none
Cc1ccc(C2=NNC(=O)C(P(=O)(c3ccccc3)c3ccccc3)C2)cc1 (configuration not stated)	none
CCOC(=O)c1cc(C#N)c(N2CCN(c3ccc(OC)cc3)CC2)[nH]c1=O	none
Cc1cc(=O)[nH]c(SCC(=O)Nc2ccc3c(c2)CCC3)c1C#N	none (no result: CHT PAM, ANO1 block, CHT inh)
CCC(O)(CC)C(=O)N/N=C/c1cc(Br)cc(Br)c1O	none | CHT activ conf 14.1 | HEK293 MP dye inactive
O=C(N[C@@H](Cc1c[nH]c2ccccc12)C(=O)O)c1ccc(Cl)cc1	none
OCC1(Cc2ccccc2)CCN(Cc2cnc(-c3ccc(Cl)cc3)nc2)CC1	none | TMEM16A reconf inactive | HEK293 Ca mobil inactive | Parental YFP cnt inactive | ClC-1 rat inh inactive
Cc1ccc(Oc2ccccc2NC(=O)CSCC(=O)Nc2cc(C)on2)cc1	none | CHT activ conf inactive | HEK293 MP dye inactive | TMEM16A reconf 21.5% | HEK293 Ca mobil inactive | Parental YFP cnt inactive | ClC-1 rat inh inactive
C/C(=N\NC(=O)c1ccccc1)c1cccc(Br)c1	none | CHT activ conf inactive | HEK293 MP dye inactive
CCOC(=O)c1cnc2c(OC)cccc2c1N1CCN(c2ccccc2OC)CC1	none
Nc1nc(CSc2nc3ccccc3s2)nc(N2CCOCC2)n1	none
O=C(NCCn1cccn1)c1ccc(OC2CCN(CCc3ccccc3)CC2)cc1	none
N=c1c(C(=O)NC2CCCCC2)cc2c(=O)n3ccccc3nc2n1Cc1ccccc1	none
COc1ccc(S(=O)(=O)NCCSc2ccc(C)cc2)cc1OC	none
Cc1cc(C)c2c(n1)nn1c(NCCN3CCOCC3)cc(C)nc21	CHT PAM 6.88, PKA-R2B act 18.4 | CHT activ conf 50.0 | HEK293 MP dye -72.8 | R2B FP artifact inactive | PKA-R2B act conf inactive
Cc1sc2nc(CN3CCCC3)nc(Cl)c2c1C	none | CHT activ conf 52.1 | HEK293 MP dye inactive
CCOc1ccc(S(=O)(=O)N2c3ccccc3CC2C)cc1 (configuration not stated)	ANO1 block 100 | CHT activ conf 39.2 | HEK293 MP dye inactive | TMEM16A reconf inactive | HEK293 Ca mobil inactive | Parental YFP cnt inactive | ClC-1 rat inh inactive
O=C(c1cccc(Oc2c(Cl)cccc2[N+](=O)[O-])c1)N1CCCCC1	none
CC(C)c1nc(SCC(=O)Nc2nc3c(s2)CCCC3)c2ccccc2n1	CHT PAM 8.97, ANO1 block 25 | CHT activ conf 27.8 | HEK293 MP dye inactive | TMEM16A reconf inactive | HEK293 Ca mobil inactive | Parental YFP cnt inactive | ClC-1 rat inh inactive
O=[N+]([O-])c1ccc(Cl)c(S(=O)(=O)NCCc2ccccn2)c1	none (no result: CHT PAM, ANO1 block, CHT inh)
COc1ccc(Nc2ccnc3ccccc23)cc1	CHT PAM 6.6 | CHT activ conf 28 | HEK293 MP dye -55
Cc1cc(C)n2c(Nc3ccc4c(c3)OCCO4)c(-c3ccc(C)o3)nc2n1	CHT PAM 9.67 | CHT activ conf 82.6 | HEK293 MP dye -50 | TMEM16A reconf inactive | HEK293 Ca mobil inactive | Parental YFP cnt inactive | ClC-1 rat inh inactive
Cc1ccc(SC(CC(=O)c2ccc(F)cc2)C(=O)O)cc1 (configuration not stated)	none
Cc1ccc(Cl)cc1N1CCN(C(=O)C2CCC(=O)N(C3CCCCCC3)C2)CC1 (configuration not stated)	CHT PAM 9.17, ANO1 block 100 | CHT activ conf 23.5 | HEK293 MP dye inactive | TMEM16A reconf 18.5% | HEK293 Ca mobil inactive | Parental YFP cnt inactive | ClC-1 rat inh inactive
CCN1CCN(c2nc3c(c(=O)[nH]c(=O)n3C)n2CCCc2ccccc2)CC1	none | CHT activ conf 33 | HEK293 MP dye -54
O=C(C[C@H]1C/C=C\CC[C@@H](Cc2ccc(F)cc2)C(=O)OC[C@H]2CCCN2C1=O)N[C@@H](CO)Cc1ccccc1	none (no result: CHT PAM, ANO1 block, CHT inh)
CC(C)CN1CCNC(=O)C1CC(=O)NCCc1cnn(-c2ccccc2)c1 (configuration not stated)	none
Cc1sc2ncn3cnnc3c2c1C	none | CHT activ conf 45 | HEK293 MP dye -41
Cc1csc(=O)n1CC(=O)OCC(=O)Nc1ccc(F)c(F)c1	none
Fc1ccc(-n2nnc(-c3ncc[nH]3)n2)cc1	none (no result: PKA-R1A act, TMEM16A act, PKA-R2B act)
CN(C)C1=NC[C@H](Cc2ccccc2)N1CCC1CCCC1	none | CHT activ conf 27 | HEK293 MP dye inactive
Cc1ccc(OCc2nc(C#N)c(NCc3ccc4c(c3)OCO4)o2)cc1	CHT PAM 7.47, ANO1 block 25 | CHT activ conf 30.4 | HEK293 MP dye inactive | TMEM16A reconf 16.0% | HEK293 Ca mobil inactive | Parental YFP cnt inactive | ClC-1 rat inh inactive
CCCCNc1cc(C)nc(NCc2ccccc2)n1	CHT PAM 9.17, ANO1 block 25 | CHT activ conf 32.6 | HEK293 MP dye inactive | TMEM16A reconf 33.5% | HEK293 Ca mobil 21.5% | Parental YFP cnt inactive | ClC-1 rat inh inactive
